# Compound activity (PubChem BioAssay)
# A selection: hits, their analogues and other compounds. The true share with any hit is near 5.7%.
# Giardia kill = Giardia lamblia killing | Giardia lamblia trophozoite viability | 0.15% of 340,000 active | activity change, % at 7.66 µM, hits read low; in the data active means activity change below about -80%; inconclusive means between about -30% and that limit;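 further: parasites exposed to compound for two days anaerobically before the ATP read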
#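 Luminescence from cellular ATP indicates surviving trophozoites (100 cells/well) following 48 hrs anaerobic compound treatment at 37 deg C; signal develops 15-30 min at room temperature.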
# KB-V1 cytotox = KB-V1 MDR subline cytotoxicity; KB-V1 MDR cells viability, CellTiter-Glo, 72 h; Potency, µM (doses to about 46.1 µM), most hits filed as cytotoxic; 3.4% of 400,000 active; further: potency means the concentration at half of the fitted maximal effect; nearly all actives have a fitted effect of over 60% in size
#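 KB-V1 cells (P-gp-expressing MDR subline of KB-3-1) in phenol-red-free DMEM with 10% FBS were exposed to library compounds over a concentration series for 72 h at 37 degrees C. Viability read by CellTiter-Glo luminescence; concentration-effect curves fitted after normalization.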
# PI4K2A block = blocks human PI4K2A kinase activity. purified PI4K2A, ADP-Glo luminescence, 1 h; hits give low values. activity change, negative = inhibition, % at 76.9 µM. 0.13% of 420,000 active. AID 1346378; in the data active means activity change below about -50%; inconclusive means mostly about -30% to -49%;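 further: -100% = wells without enzyme as full effect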
# Target sequence (Q9BTU6 whole entry, looked up): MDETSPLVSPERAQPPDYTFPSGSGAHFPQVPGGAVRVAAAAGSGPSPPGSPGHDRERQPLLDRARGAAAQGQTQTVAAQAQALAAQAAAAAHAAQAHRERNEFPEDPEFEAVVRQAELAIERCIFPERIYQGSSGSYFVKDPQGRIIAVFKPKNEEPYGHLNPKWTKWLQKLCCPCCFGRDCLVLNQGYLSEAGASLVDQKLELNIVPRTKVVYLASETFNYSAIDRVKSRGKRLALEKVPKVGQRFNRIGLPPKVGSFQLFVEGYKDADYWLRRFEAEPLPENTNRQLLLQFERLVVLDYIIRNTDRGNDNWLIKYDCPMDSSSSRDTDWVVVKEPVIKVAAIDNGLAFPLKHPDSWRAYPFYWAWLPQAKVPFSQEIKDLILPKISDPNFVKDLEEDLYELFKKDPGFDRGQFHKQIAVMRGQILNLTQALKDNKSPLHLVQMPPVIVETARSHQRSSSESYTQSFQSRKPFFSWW
#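 Compounds are screened against recombinant PI4K2A using PI as substrate and ATP, the latter dispensed at 300 microM. Reactions run one hour at ambient temperature before ADP-Glo detection; full inhibition defined by wells lacking enzyme.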
# A549 tox-1 = counter-screen for Nrf2 inhibitors: cytotoxicity in A549 cells; 0.16% of 390,000 active; A549 ARE-Fluc cells, CellTiter-Fluor viability, 18-24 h; Potency, µM (top dose mostly 46 µM), for inactives: at the highest dose activity change, negative = cytotoxicity, actives largely listed as inhibitors; further: potency means the concentration at half of the fitted maximal effect
#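 A549 ARE-Fluc cells in 5% FBS OPTI-MEM, 5000 cells/well, rested 2 h then exposed to compounds in concentration-response for 18-24 h at 37 °C. Viability by CellTiter-Fluor fluorescence (Ex 405/Em 525) after 30 min; luciferase luminescence (BugLite, 15 min, RT) read afterwards.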
# Nrf2 block = Nrf2 pathway inhibition. Potency, µM (highest dose often 46 µM), without a hit: top-dose activity change, negative = inhibition, actives largely listed as inhibitors. 2.1% of 360,000 active. AID 504444. A549 ARE-Fluc reporter, luciferase luminescence, 18-24 h; further: potency means the concentration at half of the fitted maximal effect; nearly all actives have a fitted effect of over 60% in size
#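 Nrf2 activity is the BugLite luminescence, read 15 min after reagent at room temperature, following CellTiter-Fluor cytotoxicity readout (30 min, 37C). Compound titrations were applied for 18-24 h to 5000 A549 ARE_Fluc cells/well in 5% FBS OPTI-MEM.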
# KB-3-1 tox = KB-3-1 parental cell cytotoxicity. KB-3-1 viability, CellTiter-Glo ATP luminescence, 72 h. Potency, µM (highest dose often 46.1 µM), hits mostly cytotoxic. 1.4% of 400,000 active. AID 1347075; further: potency means the concentration at half of the fitted maximal effect; nearly all actives have a fitted effect of over 60% in size
#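 KB-3-1 cells, DMEM (no phenol red) + 10% FBS; compound by pin transfer, 72 h, 37 °C. Readout: CellTiter-Glo luminescence after 10 min. Data normalized, curve-fitted.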
# FLuc enzyme inh = blocks purified firefly luciferase in Nrf2 counterscreen. purified firefly luciferase, luminescence inhibition. 4% of 1,400 active. shares compounds with Nrf2 block. Potency, µM (series often up to 57.5 µM), for the others: at the top dose activity change, negative = inhibition, hits mostly inhibitors; further: potency means the concentration at half of the fitted maximal effect; nearly all actives have a fitted effect of over 65% in size
# A549 tox-2 = toxic to A549 ARE-Fluc cells in Nrf2 counterscreen; Potency, µM (titrated, usually from 46.1 µM), without a hit: at the highest dose activity change, negative = cytotoxicity, most hits filed as inhibitors; 2% of 1,400 active; A549 ARE-Fluc cells, cytotoxicity counterscreen; shares compounds with Nrf2 block;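 further: potency means the concentration at half of the fitted maximal effect; cells exposed to compounds for 18 to 24 hours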
# Nrf2 ARE inh = confirmation of Nrf2 inhibitors in A549 ARE reporter cells | shares compounds with Nrf2 block | A549 ARE-firefly luciferase reporter, luminescence | Potency, µM (titrated, usually from 46.1 µM), without a hit: top-dose activity change, negative = inhibition, most hits filed as inhibitors | 74% of 1,400 active; further: potency means the concentration at half of the fitted maximal effect; nearly all actives have a fitted effect of over 65% in size
# * marks the source's active call; other numbers are inactive results; i = inactive; u = inconclusive; x = not tested or not shown. Unless noted, the call rests on the fitted dose curve; in most records, active means well fitted curve in the direction sought with a large enough effect; inconclusive means small, poorly fitted or top-dose-only effect, or another doubt; inactive means no such curve, though single readings can be large; an effect the other way counts as inactive or inconclusive. Unless noted, on the % scale 0 is the no-effect control and ±100 the full control effect.
SMILES,Giardia kill,KB-V1 cytotox,PI4K2A block,A549 tox-1,Nrf2 block,KB-3-1 tox,FLuc enzyme inh,A549 tox-2,Nrf2 ARE inh
Cc1cccc(NC(=O)CNC(=O)COc2ccc(-c3ccc(C#N)cc3)cc2)c1C,-10,i,2,1%,-25%,i,x,x,x
O=S(=O)(c1cccs1)N1CCN(c2ccc(O)cc2)CC1,10,i,-2,-8%,u,i,-21%,u,1.8µM*
COc1ccc([C@H]2OC(=O)C[C@H]2C(=O)N2CCCCC2)cc1OC,x,x,-1,x,x,x,x,x,x
COc1ccc2[nH]c3c(c2c1)CCN1C(=O)N([C@@H](C)C(=O)NCCc2ccc(OC)c(OC)c2)C(=O)[C@]31C,7,i,-1,6%,u,i,x,x,x
COc1ccc(CC(=O)Nc2cccc(SC)c2)cc1OC,-1,15µM*,-13,-25%,2.9µM*,u,-1%,-3%,8.2µM*
Cc1c(C(=O)OCC(C)C)[nH]c2c1C(=O)CC(c1ccco1)C2 (centres undefined),8,u,-9,-10%,5%,i,x,x,x
CCc1ccc2ncc3c(-c4ccc(F)cc4)nn(CC(=O)NC4CCCCC4)c3c2c1,x,x,-4,0%,1.6µM*,x,0%,-2%,u
COc1ccc(-n2c(C)cc(C(=O)CN3C(=O)c4ccccc4C3=O)c2C)cc1,7,i,-4,5%,25%,i,x,x,x
CCC[C@H]1[C@@H](OC(=O)NCc2cccc(Cl)c2)CC[C@@]23CCCN2C(=O)CCC[C@@H]13,x,x,0,x,x,x,x,x,x
COc1ccc(NC(=O)Cn2ccn(-c3ccc(F)c(F)c3)c(=O)c2=O)cc1Cl,x,x,-5,-4%,-23%,x,x,x,x
Cc1cc(NC(=O)c2cc(Cl)ccc2Cl)ccc1-c1cc2ccccc2oc1=O,x,i,-10,-5%,u,i,-4%,3%,5%
COc1cc(OC)cc(-c2cc3nc(C)c(CCC(=O)NCc4ccccc4)c(C)n3n2)c1,18,i,-9,2%,7.3µM*,i,-18%,3%,7.3µM*
COc1ccc(N(C(=O)c2ccccc2C)S(=O)(=O)c2ccc(C)cc2)cc1,x,i,2,-1%,-16%,i,x,x,x
Cc1ccc(NC(=O)OC2CC3CC2[C@H]2CCCCN2[C@H]3C)cc1 (some centres undefined),x,x,2,x,x,x,x,x,x
Cc1ccc2c(c1)[nH]c1c(N3CCN(Cc4ccccc4)CC3)ncnc12,5,u,2,u,8.2µM*,u,-29%,u,12µM*
CC(C)(C)c1nc(N2CCN(C(=O)c3ccco3)CC2)c2nnn(Cc3ccccc3)c2n1,3,u,-11,u,8.2µM*,u,1%,u,1.3µM*
CCCC(=O)NC(c1cccs1)c1cc(Cl)c2cccnc2c1O (centres undefined),3,i,4,-17%,5.2µM*,u,1%,-20%,7.3µM*
O=C(CNc1cccc2ccccc12)N/N=C/c1ccc[nH]1,1,u,7,-8%,3.7µM*,u,u,-18%,2.9µM*
CCOc1ccc(-c2c[n+]3c(n2-c2ccccc2)CCCCC3)cc1,-3,u,-2,u,0.92µM*,5.8µM*,1%,-16%,10µM*
O=C(Nc1ccc(N2CCOCC2)cc1)c1ccc(Cl)c(S(=O)(=O)N2CCCCC2)c1,13,u,-2,-7%,4.1µM*,i,-2%,-3%,5.2µM*
COc1ccc(S(=O)(=O)N2CCN(C(=O)/C=C/c3ccco3)CC2)cc1,-8,i,-22,2%,1%,i,x,x,x
CCC/C=C1/CCCOC(C(=O)NCCOC)(C(F)(F)F)C1 (centres undefined),-9,x,x,1%,-5%,x,x,x,x
COc1ccc2nc(SCc3ncc(C)c(OC)c3C)[nH]c2c1,x,x,3,x,x,x,x,x,x
S=C(NN=Cc1ccccn1)N(Cc1ccccn1)Cc1ccccn1,-11,u,-24,-25%,u,6.5µM*,u,u,2.3µM*
CC(/C=N\NC(=O)Cn1c(C)nc2ccccc21)=C\c1ccccc1,14,u,-1,-19%,8.2µM*,18µM*,-2%,-18%,7.3µM*
SMILES,Giardia kill,KB-V1 cytotox,PI4K2A block,A549 tox-1,Nrf2 block,KB-3-1 tox,FLuc enzyme inh,A549 tox-2,Nrf2 ARE inh
CCOC(=O)CC[C@H]1CC[C@]2(CCCN(C(=O)c3ccccc3)C2)O1,x,x,-1,x,x,x,x,x,x
Cc1ccc(-c2csc(NC(=O)c3ccccc3F)c2C(=O)O)cc1,-27,i,-1,-14%,u,i,x,x,x
O=C(C[n+]1csc2ccccc21)c1ccc(O)c(O)c1,x,i,x,x,x,i,x,x,x
O=C(Nc1c(F)cccc1F)c1cnc(N2CCN(c3ccccn3)CC2)c2ccccc12,13,10µM*,-4,u,9.2µM*,u,-10%,-11%,u
C/C(=N\NC(=O)c1cc(-c2cccc([N+](=O)[O-])c2)n[nH]1)c1ccccc1O,-13,i,-30,u,9.2µM*,u,-14%,-3%,u
CC1CCCCC1NS(=O)(=O)c1ccc(S(=O)(=O)NCc2ccncc2)cc1 (centres undefined),-10,16µM*,-6,-14%,2.3µM*,i,1%,-11%,3.7µM*
CCOC(=O)C(Cc1ccccc1)CP(=O)(OC)[C@@H](C)NC(=O)OCc1ccccc1 (some centres undefined),x,x,2,x,x,x,x,x,x
Cc1cc(C)cc(C(=O)NC(=S)Nc2ccc(-c3cc4ccccc4oc3=O)cc2)c1,9,u,5,1%,3.7µM*,u,-7%,-19%,u
Cn1c(-c2sc3cc(C(F)(F)F)cnc3c2-c2ccccn2)n[nH]c1=S,-10,i,-1,-10%,0%,i,x,x,x
COCCNC(=S)N1CCC(C(=O)c2ccc(F)cc2)CC1,68,u,0,11%,u,i,x,x,x
CC(C)(C)n1ncc2c(=O)n(Cc3ccc(-c4ccccc4C#N)cc3)cnc21,x,x,x,x,x,x,-11%,-9%,9.2µM*
